In all, about 290,000 compounds went through this assay and about 3,300 (1.1%) were called active. This is one part of a sample in which actives are shown more often than they occur. A number with no mark means an inactive call. No stated cut-off is given here; in the data, active means binding response below about 67% or above about 130%; inconclusive means no clear call, values can overlap the other calls; inactive means in between.
Target: Mitogen-activated protein kinase kinase kinase 2 (Homo sapiens) (UniProt Q9Y2U5)
Experiment: wildtype MEKK2 PB1-MEK5 interaction, increase or decrease – biochemical, multiplex bead flow cytometry, Alexa488-MEK5, primary screen (AID 1531)
Details: Alexa488-MEK5 binding to MEKK2 WT, at 10 µM, actives lie on both sides

| Structure (SMILES) | binding response (% of control) |
| --- | --- |
| O=S(=O)(NCC1CC1)c1ccc(F)c(Cl)c1 | 97% |
| CCOc1ccc(NC(=O)NNC(=O)c2ccc(Cl)cc2Cl)cc1 | 96% |
| CC1CCN(c2ccc([N+](=O)[O-])cc2C(N)=O)CC1 | 95% |
| O=C(c1ccccc1)c1ccc(C(=O)N2CCN(c3ccccc3)CC2)cc1 | 102% |
| COCCCNC(=O)/C=C/c1ccc(OCc2c(F)cccc2Cl)cc1 | 106% |
| CCOC(=O)c1cccc(NC(=O)c2ccc(F)cc2F)c1 | 105% |
| Fc1ccc(-c2ccc(CNCc3ccccn3)o2)cc1Cl | 140% (active) |
| Cn1c(SCC(=O)N2CCCC2)nnc1-c1ccc2c(c1)OCO2 | 105% |
| Cc1c(NC(=O)CSc2nnnn2-c2ccc(C(=O)O)cc2)c(=O)n(-c2ccccc2)n1C | -12% (active) |
| COC(=O)C(C)n1cnc2c(nnn2-c2cccc(Cl)c2)c1=O (stereo unspecified) | 106% |
| COCCCNC(=S)N1CCN(c2nc(-c3cccc(OC)c3)cs2)CC1 | 95% |
| Cc1cc(S(=O)(=O)c2cc3ccc(O)c(C)c3oc2=O)ccc1F | 102% |
| CCOC(=O)C1CCN(C(=O)COc2cccc3ccccc23)CC1 | 97% |
| CSc1ccccc1NC(=O)c1ccc2c(c1)CCN2S(C)(=O)=O | 106% |
| COc1ccc(N=Cc2c(O)[nH]c3ccccc23)cc1OC | 103% |
| CCc1ccc(N(CC(=O)Nc2sc3c(c2C(=O)OC)CCCC3)S(C)(=O)=O)cc1 | 93% |
| O=C(CC1NCCNC1=O)Nc1cc(Cl)cc(Cl)c1 (stereo unspecified) | 108% |
| COc1ccccc1N1N=C(c2cccs2)CC1c1ccccc1 (stereo unspecified) | 93% |
| C/C(=N\NC(=O)C1(C)CC1(Br)Br)c1ccc(C)cc1C (stereo unspecified) | 98% |
| S=C(NCc1ccc(Cl)cc1)NC12CC3CC(CC(C3)C1)C2 | 160% (active) |
| Cc1ccc(CSCC2Nc3ccc(C(=O)N4CCN(c5ccc(F)cc5)CC4)cc3NC2=O)cc1 (stereo unspecified) | 94% |
| CCc1ccc(S(=O)(=O)Nc2cc3c(cc2N2CCCCC2)n(C)c(=O)c(=O)n3C)cc1 | 101% |
| OCC1(CCc2ccccc2)CCN(Cc2ccc3nsnc3c2)CC1 | 89% |

| Structure (SMILES) | binding response (% of control) |
| --- | --- |
| O=C(NCCCN1CCCCCC1)c1ccc(N2CCCC2=O)cc1 | 193% (active) |
| CCn1cc(CN2CCC(C(=O)Nc3cccc(-c4cccc(Cl)c4)c3)CC2)cn1 | 160% (active) |
| C=CCOc1cccc(C2C(C(=O)c3ccc(C)o3)=C(O)C(=O)N2CCCn2ccnc2)c1 (stereo unspecified) | 98% |
| C#CCOCCOCCOCCNc1nc(N2CCN(C(=O)C([C@@H](C)CC)n3cc(C(N)COC(=O)C(F)(F)F)nn3)CC2)nc(N2CCN(C(=O)[C@H](Cc3ccc(O)cc3)n3cc(C(N)[C@H](C)CC)nn3)CC2)n1 (stereo partly specified) | 120% |
| NS(=O)(=O)c1ccc(-c2ccc(/C=C3\SC(=O)NC3=O)o2)cc1 | 102% |
| COc1cccc(NC(=O)N2C3CCCC2CC(NC(C)=O)C3)c1 (stereo unspecified) | 109% |
| O=C(Cn1cnc([N+](=O)[O-])n1)NCCc1ccccc1 | 100% |
| O=C1CC(N2CCN(c3ccc(F)cc3)CC2)C(=O)N1c1ccccc1 (stereo unspecified) | 101% |
| CC1CN(C(=O)CCC(=O)NCCCN2CCC(Cc3ccccc3)CC2)c2cc(Cl)ccc2O1 (stereo unspecified) | 163% (active) |
| OCCNc1nc(Nc2ccc(Cl)c(Cl)c2)nc2ccccc12 | 150% (active) |
| Cc1c(CN2CCC(CO)(CCOc3ccccc3)CC2)[nH]c2ccc(Cl)cc12 | 227% (active) |
| CN(C)CCCn1c(SCc2ccc(Cl)cc2)nnc1-c1ccncc1 | 109% |
| Cc1cccc(C)c1NC(=O)COC(=O)c1ccccc1O | 97% |
| CC(Sc1nc2cc(Cl)ccc2s1)C(=O)Nc1ccc2c(c1)OCO2 (stereo unspecified) | 78% |
| CC(C)Oc1ccc(CN2CCC(n3nccc3NC(=O)c3cccnc3)CC2)cc1 | 142% (active) |
| CCC(C)NC(=O)C1c2ccccc2Oc2ccccc21 (stereo unspecified) | 72% |
| O=C(NCc1nnc(SCC(=O)N2CCCCCC2)o1)c1ccc(F)cc1 | 102% |
| CCOC(=O)N1CCC(NC(=O)CCc2ccccc2)CC1 | 107% |
| COc1ccc(C=Nc2cccc3ncccc23)cc1 | 81% |
| C#CCNC(=O)[C@H](Cc1ccc(C(=O)c2ccccc2)cc1)NC(=O)OC(C)(C)C | 101% |
| COc1ccc(-c2nc3c(s2)CCc2onc(-c4ccc(Br)cc4)c2-3)cc1 | 95% |
| COc1cc2ccccc2cc1C(=O)N(CCN(C)C)c1nc2c(F)cccc2s1 | 113% |
| N#C[C@]1(S(=O)(=O)c2ccccc2)C[C@@H]2ON=C(c3cccc(Br)c3)[C@@H]2C1 | 91% |

| Structure (SMILES) | binding response (% of control) |
| --- | --- |
| O=C(CN1CCN(C2CCCCC2)CC1)Nc1ccccc1N1CCCCC1 | 109% |
| CC(C)[C@H](NC(=O)N1CCn2c1nc1ccccc12)C(=O)NC1CC1 | 101% |
| COc1ccc(C(C)NC(=S)NC2CCCCC2)cc1OC (stereo unspecified) | 101% |
| Cc1ccc(C(C)C)cc1OCC(=O)Nc1ccccc1N1CCCC1 | 100% |
| Cc1ccccc1NC(=O)NCC1CCN(Cc2cccc(Cl)c2)CC1 | 104% |
| Cc1ccc(NC(=O)C/C(N)=N/O)cc1Cl | 100% |
| CCn1c(-c2cc(OC)ccc2OC)csc1=Nc1c(C)n(C)n(-c2ccccc2)c1=O | 107% |
| Cc1ccc2c(c1)C1CN(C)CCC1N2S(=O)(=O)c1ccc(Oc2ccc([N+](=O)[O-])cc2)cc1 (stereo unspecified) | 201% (active) |
| C=C1CCN([C@@H](Cc2ccccc2)C(=O)N2CCOCC2)S(=O)(=O)c2ccccc21 | 107% |
| C#CCOCCOCCOCCNc1nc(N2CCN(C(=O)C([C@@H](C)CC)n3cc(C(N)COC(=O)C(F)(F)F)nn3)CC2)nc(N2CCN(C(=O)[C@H](CCCCN)n3cc(C(N)CC(C)C)nn3)CC2)n1 (stereo partly specified) | 241% (active) |
| O=C(NCc1ccccc1Cl)c1csc2c1CCCCC2 | 93% |
| O=C(OCc1cc2ccccc2[nH]c1=O)c1cccnc1 | 109% |
| O=C(NCCCN1CCCC1=O)C(=O)NCC1OCCN1S(=O)(=O)c1ccc(Br)cc1 (stereo unspecified) | 103% |
| COc1ccc(N2CCN(C3CCCCC3NS(=O)(=O)c3ccccc3)CC2)cc1 (stereo unspecified) | 105% |
| COc1ccc(CCNC(=O)c2cc3sccc3n2C)cc1OC | 104% |
| O=C(NCCc1ccc(Cl)cc1Cl)c1cc([N+](=O)[O-])c[nH]c1=O | 96% |
| CN(C)CC(O)COc1ccc(C(C)(C)c2ccc(OCC(O)CN(C)C)cc2)cc1 (stereo unspecified) | 225% (active) |
| COCCCNC(=O)[C@H]1N2C(=O)c3ccccc3C2SC1(C)C (stereo partly specified) | 103% |
| CN(CCc1ccccc1)c1ccc([N+](=O)[O-])cn1 | 102% |
| O=C(O)c1ccccc1C(=O)Nc1ccccc1[N+](=O)[O-] | 0% (active) |
| CC(=O)Nc1ccc(S(=O)(=O)Nc2nccc(/C=C/c3ccccc3F)n2)cc1 | -6% (active) |
| COC(=O)CN1C(=O)C(C)(C)Oc2ccc(C(=O)Nc3cccc(OC)c3)cc21 | 108% |
| O=C(c1noc2c1CCCC2)N1CCc2ccccc2C1 | 97% |

| Structure (SMILES) | binding response (% of control) |
| --- | --- |
| CC(=O)Nc1ccc(NC(=O)COc2ccc(-c3ccccc3)cc2)cc1 | 97% |
| OC(CNCC1CCCO1)Cn1c2ccc(Br)cc2c2cc(Br)ccc21 (stereo unspecified) | 141% (active) |
| COc1ccc(-c2[nH]ncc2CN(C)Cc2cc(C)[nH]n2)c(F)c1 | 83% |
| COc1ccc(NC(=O)CS(=O)(=O)c2ccccc2)cc1 | 109% |
| COC(C[C@@H](O)C[C@H](O)[C@H](C)OCc1ccccc1)OC | 92% |
| COc1cc(C2C3=C(CCCC3=O)OC3=C2C(=O)CCC3)ccc1OCC(=O)Nc1ccccc1 | 96% |
| Cc1cc(C)c(NC(=O)c2oc3ccccc3c2COc2ccccc2)c(C)c1 | 100% |
| CCCCn1c(SCC(=O)NCCc2ccc(OC)c(OC)c2)nc2c1c(=O)n(C)c(=O)n2C | -4% [inhibitor] (active) |
| CC(=O)Nc1ccc(Nc2ncnc3c2nnn3Cc2ccccc2Cl)cc1 | 107% |
| COc1ccccc1CC(=O)NCCc1c[nH]c2ccccc12 | 101% |
| Cc1cccc(C)c1NC(=O)N1CC(C)OC(C)C1 (stereo unspecified) | 107% |
| COc1cc(Br)c(-c2sc(Nc3ccccc3)n[n+]2-c2ccccc2)cc1OC | 152% (active) |
| COC(C[C@@H]1O[C@@H]1C(=O)[C@@H](C)OCc1ccccc1)OC | 97% |
| COc1ccc(NC2CCCN(C(=O)c3ccncc3)C2)cc1 (stereo unspecified) | 97% |
| O=C(Nc1c2c(nn1-c1cccc(Cl)c1)CS(=O)(=O)C2)c1cccs1 | 81% |
| O=C(O)CC/C(=C\c1cc2c(cc1Br)OCO2)c1nc2ccccc2s1 | 95% |
| O=C(c1ccco1)N1CCN(c2cccc(Cl)c2)CC1 | -2% [inhibitor] (active) |
| Cc1[nH]c2ccccc2c1C(=O)COC(=O)c1c(-c2ccccc2)noc1C | 113% |
| CCCCN(CCCC)CCCNC(=O)CN1C(=O)COc2ccc(S(=O)(=O)N3CCC(C)CC3)cc21 | 96% |
| CC1(OC(=O)C2CCCC2)C(=O)C=C2C=C(c3ccc(C#N)cc3)OC=C2C1=O (stereo unspecified) | 90% |
| CCn1c(SCC(=O)Nc2ccc3c(c2)OCCO3)nnc1-c1ccncc1 | 106% |
| O=C(CNC(=O)c1ccc(Br)o1)Nc1ccccc1 | 99% |
